Values without a mark were called inactive.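 How the source made its calls, unless noted: active means RAM network inhibition above 8.4% in each of two replicates, 3 SD over the compound average; inconclusive means above 8.4% inhibition in only one replicate; inactive means 8.4% inhibition or less in each replicate.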
Assay: inhibitors of the yeast RAM network, pilot screen, dse1pr::URA3 reporter, 5-FOA selection (AID 869;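 active means inhibition over a set limit, the all-compound mean plus 3 SD, in both replicate runs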;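 further: 0% = DMSO wells with no growth and 100% = 10 µM 1-NA-PP1 with full growth; RAM network block rescues cells from 5-FOA so hits raise OD615 growth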)
Conditions: S. cerevisiae dse1pr::URA3 5-FOA growth, OD615, 2 d; at 10 µM; active compounds read high; strain carries analog-sensitive mutant Cbk1 kinase

| Compound | inhibition [%] |
| --- | --- |
| COCCNS(=O)(=O)c1cccc2cccnc12 | 2.52 |
| Cc1ccc(C)c(N2CCN(C(=O)CCS(=O)(=O)c3cccc4nonc34)CC2)c1 | 1.31 |
| Cc1cccc(-n2ccnc2SCC(=O)Nc2nnc(C)s2)c1 | 1.13 |
| CC(=O)CSc1nc2ccc(Nc3nc(N4CCOCC4)nc(N4CCOCC4)n3)cc2s1 | 0.87 |
| CCOC(=O)c1c(CN(CC)CC)oc2cc(Br)c(O)cc12 | -0.04 |
| CCc1ccc2nc(NC3=NCN(CCOC)CN3)nc(C)c2c1 | 1.18 |
| CCN(Cc1ccccc1)S(=O)(=O)c1ccc(S(=O)(=O)N2CCN(CCC#N)CC2)cc1 | 1 |
| CCCCS(=O)CC(COCc1ccccc1)OC(=O)CSc1nc(C)cc(C)n1 (stereo not given) | 0.95 |
| COc1ccc(C(=O)N2CCC(C(=O)Nc3ccc(OC)c(OC)c3)CC2)cc1 | 1.28 |
| CSC1=NCCN1C(=O)Cc1ccc(Cl)cc1 | 0.105 |
| O=C1NCCCC1C(=O)N1CCN(C(c2ccccc2)c2ccccc2)CC1 (stereo not given) | 0.65 |
| O=C(CCNS(=O)(=O)c1cccc2nsnc12)NC1CCCc2ccccc21 (stereo not given) | 1.23 |
| COc1ccc(C(=O)N2CCN(c3ccc(C)cc3C)CC2)cc1OC | 1.66 |
| CCc1ccccc1N1CSC2=C(C#N)C(c3ccccc3F)CC(=O)N2C1 (stereo not given) | 0.905 |
| CN1C(=O)CC(N2CCN(c3ncccn3)CC2)C1=O (stereo not given) | 0.77 |
| CCCCN(C)CCNC(=O)Cn1c(=O)sc2ccccc21 | 1.31 |
| Cc1ccc(S(=O)(=O)Cc2ccc(C(=O)N3CCN(c4ccccn4)CC3)o2)cc1 | 1.25 |
| CCOC(=O)C1CCN(C(=O)CN(c2ccc(OC)c(OC)c2)S(=O)(=O)c2ccccc2)CC1 | 1.19 |
| CCc1cc(C(=O)COc2ccccc2F)c(O)cc1O | -0.155 |
| O=C(Cn1cc2c(n1)CCCC2)NCC1CCCO1 (stereo not given) | 1.89 |

| Compound | inhibition [%] |
| --- | --- |
| COC(=O)C(C(=O)OC)=C(/C=C/N(C)C)N(C)C | 1.26 |
| CCCS(=O)(=O)c1nc(S(=O)(=O)c2ccc(C)cc2)c(N2CCCC2)s1 | 4.48 |
| COc1cccc(CNC(=O)CCS(=O)(=O)c2cccc3nonc23)c1 | 1.75 |
| N#CC1=C(O)CCCn2c1nc1ccccc1c2=O | 2.41 |
| COc1cc(S(=O)(=O)NCc2ccc3c(c2)OCO3)ccc1Cl | 1.69 |
| Cc1nc2sc(C(c3ccccc3)N3CCN(CCO)CC3)c(O)n2n1 (stereo not given) | 1.32 |
| CC1=CC(C)(C)N(C(=O)CSc2nccn2C)c2cc(C)ccc21 | 1.09 |
| c1ccc(-c2nnc(-c3ccccn3)nn2)nc1 | -0.025 |
| CC1=C(C(=O)N(C)C)C(c2cccc(Cl)c2)NC(=O)N1 (stereo not given) | 2.12 |
| COc1ccc(S(=O)(=O)N2CCN(C)CC2)cc1Br | 1.01 |
| CC1(C)Cc2c(C#N)c(NCCCO)nc(-c3ccccc3)c2CO1 | 0.25 |
| O=C(O)c1ccc(NC(=O)C2C3CCC(C3)C2C(=O)O)cc1 (stereo not given) | 0.345 |
| COc1ccccc1C(=O)NCc1ccc2c(c1)OCO2 | 0.52 |
| COc1ccc(OC)c(NC(=O)Nc2ccccc2C)c1 | 1.13 |
| O=C(Cn1c(=O)oc2cc(S(=O)(=O)N3CCc4ccccc43)ccc21)NC1CCCC1 | 2.91 |
| C=CCOc1cccc(C2C(C(=O)c3ccco3)=C(O)C(=O)N2CCN2CCOCC2)c1 (stereo not given) | 0.795 |
| COc1ccc(C2CC3CC(c4ccccc4)N2O3)cc1 (stereo not given) | 2.11 |
| COc1ccc(N2CC(C(=O)NC3CC(C)(C)NC(C)(C)C3)CC2=O)cc1 (stereo not given) | 0.515 |
| O=C(NCC1CCCO1)C1CC(=O)N(c2ccc(F)c(Cl)c2)C1 (stereo not given) | 1.5 |
| COc1cc(NC(=O)COc2ccc(F)cc2)nc(OC)n1 | 1.72 |

Assay: RAM signaling pathway blockade in yeast – S. cerevisiae, Pdr1DBD-CYC8 efflux-inhibited sensitized strain, primary screen (AID 1298);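 further: 0% = DMSO untreated cells without growth and 100% = 10 µM 1-NA-PP1 full growth; higher means more yeast growth rescued from 5-FOA killing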
Conditions: S. cerevisiae cbk1-as DSE1-URA3 strain, 5-FOA growth OD615, 2 d; at 50 µM; active compounds read high

| Compound | RAM network inhibition [%] |
| --- | --- |
| COCCNS(=O)(=O)c1cccc2cccnc12 | 2.27 |
| Cc1ccc(C)c(N2CCN(C(=O)CCS(=O)(=O)c3cccc4nonc34)CC2)c1 | 6.07 |
| Cc1cccc(-n2ccnc2SCC(=O)Nc2nnc(C)s2)c1 | 6.22 |
| CC(=O)CSc1nc2ccc(Nc3nc(N4CCOCC4)nc(N4CCOCC4)n3)cc2s1 | 7.76 |
| CCOC(=O)c1c(CN(CC)CC)oc2cc(Br)c(O)cc12 | 3.43 |
| CCc1ccc2nc(NC3=NCN(CCOC)CN3)nc(C)c2c1 | -1.8 |
| CCN(Cc1ccccc1)S(=O)(=O)c1ccc(S(=O)(=O)N2CCN(CCC#N)CC2)cc1 | 5.6 |
| CCCCS(=O)CC(COCc1ccccc1)OC(=O)CSc1nc(C)cc(C)n1 (stereo not given) | 3.07 |
| COc1ccc(C(=O)N2CCC(C(=O)Nc3ccc(OC)c(OC)c3)CC2)cc1 | 2.4 |
| CSC1=NCCN1C(=O)Cc1ccc(Cl)cc1 | -0.15 |
| O=C1NCCCC1C(=O)N1CCN(C(c2ccccc2)c2ccccc2)CC1 (stereo not given) | 7.67 |
| O=C(CCNS(=O)(=O)c1cccc2nsnc12)NC1CCCc2ccccc21 (stereo not given) | 0.26 |
| COc1ccc(C(=O)N2CCN(c3ccc(C)cc3C)CC2)cc1OC | 2.92 |
| CCc1ccccc1N1CSC2=C(C#N)C(c3ccccc3F)CC(=O)N2C1 (stereo not given) | 4.09 |
| CN1C(=O)CC(N2CCN(c3ncccn3)CC2)C1=O (stereo not given) | 5.07 |
| CCCCN(C)CCNC(=O)Cn1c(=O)sc2ccccc21 | 5.27 |
| Cc1ccc(S(=O)(=O)Cc2ccc(C(=O)N3CCN(c4ccccn4)CC3)o2)cc1 | 3.12 |
| CCOC(=O)C1CCN(C(=O)CN(c2ccc(OC)c(OC)c2)S(=O)(=O)c2ccccc2)CC1 | 6.25 |
| CCc1cc(C(=O)COc2ccccc2F)c(O)cc1O | -0.21 |
| O=C(Cn1cc2c(n1)CCCC2)NCC1CCCO1 (stereo not given) | 4.01 |

| Compound | RAM network inhibition [%] |
| --- | --- |
| COC(=O)C(C(=O)OC)=C(/C=C/N(C)C)N(C)C | 2.7 |
| CCCS(=O)(=O)c1nc(S(=O)(=O)c2ccc(C)cc2)c(N2CCCC2)s1 | 10.2 |
| COc1cccc(CNC(=O)CCS(=O)(=O)c2cccc3nonc23)c1 | 0.46 |
| N#CC1=C(O)CCCn2c1nc1ccccc1c2=O | 0.01 |
| COc1cc(S(=O)(=O)NCc2ccc3c(c2)OCO3)ccc1Cl | 0.82 |
| Cc1nc2sc(C(c3ccccc3)N3CCN(CCO)CC3)c(O)n2n1 (stereo not given) | 4.51 |
| CC1=CC(C)(C)N(C(=O)CSc2nccn2C)c2cc(C)ccc21 | 0.77 |
| c1ccc(-c2nnc(-c3ccccn3)nn2)nc1 | -3 |
| CC1=C(C(=O)N(C)C)C(c2cccc(Cl)c2)NC(=O)N1 (stereo not given) | 2.17 |
| COc1ccc(S(=O)(=O)N2CCN(C)CC2)cc1Br | -0.01 |
| CC1(C)Cc2c(C#N)c(NCCCO)nc(-c3ccccc3)c2CO1 | -0.94 |
| O=C(O)c1ccc(NC(=O)C2C3CCC(C3)C2C(=O)O)cc1 (stereo not given) | 0.46 |
| COc1ccccc1C(=O)NCc1ccc2c(c1)OCO2 | 2.54 |
| COc1ccc(OC)c(NC(=O)Nc2ccccc2C)c1 | 1.79 |
| O=C(Cn1c(=O)oc2cc(S(=O)(=O)N3CCc4ccccc43)ccc21)NC1CCCC1 | 0.88 |
| C=CCOc1cccc(C2C(C(=O)c3ccco3)=C(O)C(=O)N2CCN2CCOCC2)c1 (stereo not given) | -0.11 |
| COc1ccc(C2CC3CC(c4ccccc4)N2O3)cc1 (stereo not given) | 4.21 |
| COc1ccc(N2CC(C(=O)NC3CC(C)(C)NC(C)(C)C3)CC2=O)cc1 (stereo not given) | 2.14 |
| O=C(NCC1CCCO1)C1CC(=O)N(c2ccc(F)c(Cl)c2)C1 (stereo not given) | 5.33 |
| COc1cc(NC(=O)COc2ccc(F)cc2)nc(OC)n1 | 1.08 |

Source: PubChem BioAssay
